Out of some 150,000 compounds screened, about 100 (0.067%) were called active.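 How the source made its calls: active means inhibition above the mean plus 3 SD of compounds within the control limits, set per campaign (cut at about 38% in these data); inactive means the rest.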 The list comes from a sample in which actives are over-represented; it also holds similar structures and randomly drawn compounds.
assay: late stage P. falciparum gametocyte viability inhibitors, primary screen, ATP luminescence, HTS (AID 743093);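 further: 0% = DMSO wells and 100% = medium only without gametocytes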; details: P. falciparum stage V gametocytes, 24 h, at 10.9 µM, active compounds read high

Structure (SMILES)	inhibition
Cc1noc(C)c1NC(=O)Nc1cccc2c1O[C@H](CN(C)S(=O)(=O)c1c(C)noc1C)[C@@H](C)CN([C@H](C)CO)C2=O	-15.7% (inactive)
Cc1cccc(NC(=O)COC(=O)CCc2ccccc2)c1C	-7.45% (inactive)
COc1cccc2oc(CCc3ccccc3)cc(=O)c12	-20% (inactive)
COc1ccc(C)cc1NC(=O)CNCc1cccs1	7.68% (inactive)
COc1ccc(NC(=O)c2cc(-c3ccc(C)cc3)on2)cc1	-2.96% (inactive)
CC(=O)NS(=O)(=O)c1ccc2c(c1)Cc1cc(S(=O)(=O)NC(C)=O)ccc1-2	-9.24% (inactive)
CC(=O)Nc1ccc(NC(=O)CSc2nnnn2-c2ccccc2F)cc1	-3.76% (inactive)
CCC1=NN2C(=N)/C(=C/c3cc(C)n(-c4ccccc4)c3C)C(=O)N=C2S1	20.8% (inactive)
O=C1CC(=O)Nc2cc(S(=O)(=O)N3CCN(c4cccc(C(F)(F)F)c4)CC3)ccc2N1	38.8% (active)
Cc1ccc2c(O)c(Cc3ccccc3)c(=O)[nH]c2n1	-11.8% (inactive)
CCOC(=O)[C@H]1[C@H]2COc3ccccc3[C@@H]2N2C(=O)CN(Cc3ccccc3)C(=O)[C@@]12C	-1.62% (inactive)
CCCn1c(=O)c(C(=O)Nc2cc(C)ccn2)c(O)c2ccccc21	-14.8% (inactive)
CCOC(=O)c1sc(/N=C/C2=C(O)CC(C)(C)CC2=O)c(C(=O)OCC)c1C	22.4% (inactive)
CCOC(=O)C1=C(c2ccc(OC)cc2)C(=O)c2ccccc2C1=O	-27.7% (inactive)
CCOC(=O)c1c(N)sc2c1CCCC2=O	-6.75% (inactive)
CC(C)=CCN1CCN(CCCc2ccccc2)CC1CCO (configuration not stated)	26.8% (inactive)
CC(C)CC(CCc1ccccc1)OS(N)(=O)=O (configuration not stated)	-58.7% (inactive)
Cc1cc(N2CCN(c3ccccc3)CC2)nc(N2CCOCC2)n1	-32.2% (inactive)
COc1ccc(C(C(=O)NC(C)(C)C)N(C(=O)Cn2nnc3ccccc32)c2ccc(C(C)=O)cc2)cc1O (configuration not stated)	8.85% (inactive)
Cc1c(CN2CC[C@@H](N3CCN(c4ccccn4)CC3)[C@H](O)C2)[nH]c2ccc(F)cc12	-10.1% (inactive)
CCOC(=O)c1c(C)[nH]c2c1-c1ccccc1C(=O)C2=O	50.2% (active)
Cc1ccccc1Nc1c(-c2ccccc2)nc2ncccn12	-29.5% (inactive)
COc1ccc(-c2sc3ccc(OC)cc3c2C#Cc2ccccn2)cc1	11.6% (inactive)
COc1ccccc1C1=CC(=O)C[C@H](c2ccc(F)cc2)C1	-32.5% (inactive)
O=C(CN1CCN(c2ccc(F)cc2)CC1)Nc1ccccc1	-14.6% (inactive)
CCOC(=O)CSc1nc(C)c(Oc2ccc(Cl)cc2Cl)c(=O)[nH]1	-4.17% (inactive)
O=C(CCl)N(Cc1cccc([N+](=O)[O-])c1)c1cccc(Cl)c1	-7.41% (inactive)

— PubChem BioAssay AID743093 (The Scripps Research Institute Molecular Screening Center, 2013)
